{
  "source": "PubChem BioAssay AID602449",
  "about": "(Sanford-Burnham Center for Chemical Genomics, 2012)",
  "note": "The campaign covered roughly 360,000 compounds. About 5,000 (1.4%) were called active. For the sample, actives were picked, then their nearest neighbours and some compounds at random. Values without a mark were called inactive.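 Rule for the calls: active = inhibition of 50% or more, scaled per plate between neutral and stimulator controls; inactive = the rest.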",
  "data": [
    {"assay": "blockers of Ca2+-induced mitochondrial swelling – biochemical, isolated mouse mitochondria, absorbance, primary screen (AID 602449);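 note: 0% = DMSO wells given calcium and 100% = 1 mM EGTA wells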", "conditions": "30 min, at 10 µM, active compounds read high", "values": [
      {"molecule": "CSCc1cc(N(C)C)nc(SCc2ccc(Cl)cc2Cl)n1", "inhibition": "1.1%"},
      {"molecule": "O=c1c2ccccc2nc2n1C(CSCc1ccccc1)CS2", "note": "(centres undefined)", "inhibition": "52.1% (active)"},
      {"molecule": "CN(CC(=O)Nc1ccc(Cl)cc1)CC(=O)Nc1cccc2ccccc12", "inhibition": "0.6%"},
      {"molecule": "CC(Nc1ccc([N+](=O)[O-])cc1[N+](=O)[O-])c1ccccc1", "note": "(centres undefined)", "inhibition": "1%"},
      {"molecule": "CC1(C(=O)NS(=O)(=O)c2cccs2)CCN1C(=O)Cc1ccc(-c2ccccc2)cc1", "note": "(centres undefined)", "inhibition": "1.6%"},
      {"molecule": "CCOC(=O)N1CCN(C(=O)c2ccc(CN(c3ccc(C)c(C)c3)S(C)(=O)=O)cc2)CC1", "inhibition": "5.2%"},
      {"molecule": "COc1ccccc1NC(=O)CCSc1nnc(-c2ccc(O)cc2)o1", "inhibition": "-1.6%"},
      {"molecule": "COc1ccccc1CSc1ncc(-c2ccc([N+](=O)[O-])cc2)[nH]1", "inhibition": "24.2%"},
      {"molecule": "CC1CCCC(NC(=O)c2cccc(N3CCCC3=O)c2)C1C", "note": "(centres undefined)", "inhibition": "-0.6%"},
      {"molecule": "O=C(Nc1cccc(Cl)c1)Nc1ccccc1NS(=O)(=O)c1cccs1", "inhibition": "87.7% (active)"},
      {"molecule": "CC(=O)c1c(C)oc2ccc(NS(=O)(=O)c3ccccc3)cc12", "inhibition": "-0.4%"},
      {"molecule": "CCCC[C@@H]1CN=C(N)N1CCc1cc(C(F)(F)F)cc(C(F)(F)F)c1", "inhibition": "88.5% (active)"},
      {"molecule": "C[C@H](NS(=O)(=O)c1ccc(Cl)cc1)C(=O)OCC(=O)N1CCOCC1", "inhibition": "1.4%"},
      {"molecule": "S=C(NCCc1ccccc1)N1CCn2cccc2C1c1ccncc1", "note": "(centres undefined)", "inhibition": "-5.1%"},
      {"molecule": "Cc1cccc(C(=O)OCC(=O)NC(C)C2CC3CCC2C3)c1O", "note": "(centres undefined)", "inhibition": "0.9%"},
      {"molecule": "Cc1c(Cl)c([N+](=O)[O-])nn1CC(=O)NCC1CCCO1", "note": "(centres undefined)", "inhibition": "-1.6%"},
      {"molecule": "Oc1c(Cl)cc(Cl)c(Cl)c1Cc1c(O)c(Cl)cc(Cl)c1Cl", "inhibition": "80.8% (active)"},
      {"molecule": "CCC(C(=O)NCc1ccc(OC)cc1)n1nc(C)n2c(cc3occc32)c1=O", "note": "(centres undefined)", "inhibition": "0.5%"},
      {"molecule": "CCC(c1nc2ccccc2[nH]1)n1c(=O)c(-c2cccs2)nc2ccccc21", "note": "(centres undefined)", "inhibition": "2.6%"},
      {"molecule": "COc1ccc(S(=O)(=O)N2CCCCC2)cc1C(=O)NC1CCS(=O)(=O)C1", "note": "(centres undefined)", "inhibition": "0.2%"},
      {"molecule": "Cc1cc(Br)ccc1NC(=O)c1cnc(N2CCN(c3ccccn3)CC2)c2ccccc12", "inhibition": "0.4%"},
      {"molecule": "CCC1CCCCN1C(=S)NC(=O)c1ccco1", "note": "(centres undefined)", "inhibition": "-3.3%"},
      {"molecule": "Cc1ccc(OCCNC(=O)CNC(=O)c2ccc(C)c(C)c2)cc1", "inhibition": "-0.6%"},
      {"molecule": "COc1cccc(NC(=O)CN(C)C(=O)CSC(=S)N2CCCC2)c1", "inhibition": "-0.1%"},
      {"molecule": "O=C(Cc1ccc(-n2c(=O)[nH]c3ccccc3c2=O)cc1)N1CCN(c2cccc(Cl)c2)CC1", "inhibition": "53% (active)"},
      {"molecule": "O=C(CC(O)(C(F)(F)F)C(F)(F)F)Nc1ccc(Cl)c(Cl)c1", "inhibition": "84.6% (active)"},
      {"molecule": "NC1=NC(=O)C(Cc2cccc(Cl)c2Cl)S1", "note": "(centres undefined)", "inhibition": "1.7%"},
      {"molecule": "NS(=O)(=O)c1ccc(NC(=S)Nc2ccc(Br)c(Cl)c2)cc1", "inhibition": "102% (active)"},
      {"molecule": "COc1ccccc1C(=O)NC(=S)Nc1ccccc1N1CCCCC1", "inhibition": "1.3%"},
      {"molecule": "CCCN(Cc1cc2cccc(C)c2[nH]c1=O)S(C)(=O)=O", "inhibition": "-1.3%"},
      {"molecule": "CN(Cc1cccnc1)C(=O)c1cc(COc2ccc3ncccc3c2)on1", "inhibition": "98.2% (active)"},
      {"molecule": "CN(C)CCN=c1cc(-c2ccccc2)oc2ccc(Cl)cc12", "inhibition": "3%"},
      {"molecule": "O=C(c1ccc(N2CCCC2=O)cc1)N1CCN(c2ccc(C(F)(F)F)cc2[N+](=O)[O-])CC1", "inhibition": "74.9% (active)"},
      {"molecule": "Cc1ccc(OS(=O)Nc2cccc3nccnc23)cc1", "note": "(centres undefined)", "inhibition": "-0.1%"},
      {"molecule": "COc1cc2c3c(c1)/C(=C1/SC(=S)NC1=O)C(=O)N3C(C)(C)C=C2C", "inhibition": "91.4% (active)"},
      {"molecule": "O=C(NCCc1ccccn1)c1ccc(COc2ccccc2)o1", "inhibition": "-1.4%"},
      {"molecule": "O=C(CN1CCOCC1)N1CCCc2c1c(=O)oc1ccc(OCc3ccccc3)cc21", "inhibition": "5.1%"},
      {"molecule": "O=C(OC(C(=O)NC1CCCC1)c1ccc(F)cc1)c1ccno1", "note": "(centres undefined)", "inhibition": "-3.3%"},
      {"molecule": "N#Cc1c(NC(=O)CCCN2C(=O)c3ccccc3C2=O)oc(-c2ccccc2)c1-c1ccccc1", "inhibition": "-0.2%"},
      {"molecule": "COc1ccc(C(N)c2csc(NC(=O)Nc3cccc(C(F)(F)F)c3)n2)cc1", "note": "(centres undefined)", "inhibition": "0.9%"},
      {"molecule": "c1ccc(-c2cn3c(n2)CCc2ccc4cccnc4c2-3)cc1", "inhibition": "-2%"},
      {"molecule": "CC(NCC(=O)Nc1cc(Cl)cc(Cl)c1)c1ccccc1", "note": "(centres undefined)", "inhibition": "3.1%"},
      {"molecule": "CC(NC(=O)CN1CCN(Cc2ccc(Cl)cc2)C1=O)c1ccc2c(c1)OCCO2", "note": "(centres undefined)", "inhibition": "-2.1%"},
      {"molecule": "CCCN(C(=O)c1nc2nccc(C)n2n1)c1c(N)n(Cc2ccccc2)c(=O)[nH]c1=O", "inhibition": "-2.3%"},
      {"molecule": "O=C(Cn1nc(CNc2ccc(Cl)cc2)[n+]2c1CCCCC2)c1ccc(Cl)cc1", "inhibition": "29.5%"},
      {"molecule": "CC1=C/C(=N\\OS(=O)(=O)c2ccccc2)C=CC1=O", "inhibition": "103% (active)"},
      {"molecule": "COC(=O)Cc1ccc(NC(=S)NCc2ccco2)cc1", "inhibition": "-0.8%"},
      {"molecule": "CCOC(=O)c1c(NC(=O)COC(=O)c2ccc(S(=O)(=O)C(F)F)cc2)sc(C(=O)N(C)C)c1C", "inhibition": "-0.1%"},
      {"molecule": "O=C1CCN(Cc2ccc([N+](=O)[O-])cc2)CCN1[C@H](CO)Cc1ccccc1", "inhibition": "-0.2%"},
      {"molecule": "O=C(Nc1nnc(C2COc3ccccc3O2)o1)c1ccc(F)cc1", "note": "(centres undefined)", "inhibition": "-3%"},
      {"molecule": "Cc1[nH]n(-c2cccc(Cl)c2)c(=O)c1-c1ccc(Cl)cc1", "inhibition": "102% (active)"},
      {"molecule": "CC(=O)N(CC1CCCO1)C1(C(=O)NC2CCCC2)CCCCC1", "note": "(centres undefined)", "inhibition": "1.8%"},
      {"molecule": "CC(=O)Nc1ccc(NC(=O)COc2ccccc2C(=O)Nc2cccc(Cl)c2Cl)cc1", "inhibition": "6.8%"},
      {"molecule": "CCOC(=O)N1CCC(NC(=O)CN2C(=O)COc3ccc(C(C)(C)C)cc32)CC1", "inhibition": "-0.9%"},
      {"molecule": "Cc1nc(SCC(=O)c2ccccc2)c([N+](=O)[O-])[nH]1", "inhibition": "3.9%"},
      {"molecule": "O=S(=O)(NCC1OCCc2ccccc21)c1ccccc1", "note": "(centres undefined)", "inhibition": "4.3%"},
      {"molecule": "c1ccc(C(=NNc2nc3ccccc3s2)c2ccccn2)cc1", "inhibition": "0.3%"},
      {"molecule": "COc1ccc(N(Cc2ccc(N(C)C)cc2)C(=O)c2ccc(S(C)(=O)=O)cc2)cc1", "inhibition": "0.5%"},
      {"molecule": "O=C(COC(=O)CNC(=O)c1ccco1)Nc1ccc(F)cc1", "inhibition": "-1.2%"}
    ]}
  ]
}
